Measurements reported in PubChem BioAssay AID2685 (National Center for Advancing Translational Sciences (NCATS), 2010).
The whole screen tested about 320,000 compounds, of which about 2,100 (0.66%) were called active. Inconclusive results (about 53%) are left out. The call rests on the fitted dose curve; in most records, active means well fitted inhibition curve with a large enough effect in the signal ratio, with a control signal flat (not every such curve was filed as active); inconclusive means small, poorly fitted or top-dose-only effect, or effect the other way, or a change in a side signal; inactive means flat fitted curve, though single readings scatter; the % refers to the signal ratio. The list comes from a sample in which actives are over-represented; it also holds similar structures and randomly drawn compounds.

test: qHTS Assay for Lipid Storage Modulators in Drosophila S3 Cells; conditions: BODIPY lipid droplet fluorescence, 18-24 h, cells fed with added oleic acid; cell number change: measured here: cell count max response; series mostly up to 46.1 µM; lipid storage change, negative = inhibition: at the top concentration;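 on cell number change: cells counted by Cell Tracker Red CMTPX staining in the red channel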; on lipid storage change, negative = inhibition: on the % scale 0 is the no-effect control and ±100 the full control effect
Procedure, shortened: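 Drosophila S3 cells loaded with oleic acid (400 uM, as added) and compounds at several concentrations; lipid droplets imaged by 488-nm laser-scanning cytometry, 500–530 nm intensity and object ratio to cell channel. Percent activity normalized to 20 uM Triacsin C.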
Potency means the concentration at half of the fitted maximal effect.

Question: For `COc1ccc(S(=O)(=O)N2CCN(C(c3ccccc3)c3ccccc3)CC2)cc1NC(C)=O`, which “lipid storage change, negative = inhibition” value is on record?
Answer: -2.59% (inactive)

Question: And the cell number change?
Answer: 5.87%

Question: Which results are given for `COc1ccc(CCNC(=O)CCCOc2cccc(C)c2C)cc1OC`?
Answer: Potency: 6.51 µM (active); cell number change: -23.6%

Question: For `CCc1ccc(-c2cc(C)no2)cc1S(=O)(=O)N1CCCN(Cc2ccc(F)cc2)C1`, which “outcome” value is on record?
Answer: inactive

Question: And the cell number change?
Answer: 2.69%

Question: For `COc1ccccc1NC(=O)CCc1nnc2ccc(N3CCC4(CC3)OCCO4)nn12`, which Potency is on record?
Answer: 2.06 µM (active)

Question: And the cell number change?
Answer: -20.4%

Question: With `CC(C)(C)n1nc2c(c1NC(=O)c1ccco1)CS(=O)C2` (stereo not drawn) as the compound, how does the Potency read?
Answer: 29.1 µM (active)

Question: What about the cell number change of the same compound?
Answer: -3.33%

Question: Which “lipid storage change, negative = inhibition” value does the source give for `Cc1ccc(CC(CC(=O)NCCc2ccc3c(c2)OCO3)C(=O)O)cc1` (stereo not drawn) here?
Answer: -23.3% (inactive)

Question: With `CCCCc1nnc(NC(=O)C(C)Sc2nc(O)c(Cc3ccccc3)c(=O)[nH]2)s1` (stereo not drawn) as the compound, how does the “lipid storage change, negative = inhibition” value read?
Answer: -12.5% (inactive)

Question: What about the cell number change of the same compound?
Answer: -6.85%

Question: Which “lipid storage change, negative = inhibition” value does the source give for `COC(=O)c1ccc(COC(=O)c2cnccn2)cc1` here?
Answer: -2.39% (inactive)

Question: And the cell number change?
Answer: 9.29%

Question: What does the source list for `CCS(=O)(=O)c1ccc2oc(Nc3ccc(C(C)C)cc3)nc2c1`?
Answer: lipid storage change, negative = inhibition: -3.92% (inactive); cell number change: 2.93%

Question: With `COc1ccc(OCC(=O)Nc2ccc(NC(=O)c3cccs3)c(OC)c2)cc1` as the compound, how does the “outcome” value read?
Answer: inactive

Question: And the cell number change?
Answer: 10.8%

Question: With `COc1ccc(NCc2nnc(SCC(=O)NCc3ccco3)n2-c2ccccc2OC)cc1` as the compound, how does the “lipid storage change, negative = inhibition” value read?
Answer: 4.09% (inactive)

Question: And the cell number change?
Answer: 13.6%

Question: Which results are given for `O=C(COC(=O)c1cccc(S(=O)(=O)N2CCOCC2)c1)Nc1ccc(Cl)cn1`?
Answer: lipid storage change, negative = inhibition: 23.1% (inactive); cell number change: -3.5%

Question: For `CC1CN(c2nc3ccccc3nc2SCC(=O)Nc2ccc(F)cc2)CC(C)O1` (stereo not drawn), which Potency is on record?
Answer: 20.6 µM (active)

Question: And the cell number change?
Answer: 22.5%

Question: For `O=C(NC1CCCCC1)C(c1ccncc1)N(C(=O)Cc1cccs1)c1ccccc1` (stereo not drawn), which “lipid storage change, negative = inhibition” value is on record?
Answer: 12.7% (inactive)

Question: What about the cell number change of the same compound?
Answer: 12.4%

Question: With `CC1(C)N=C(N)N=C(N)N1c1cccc(C(=O)O)c1` as the compound, how does the Potency read?
Answer: 29.1 µM (active)

Question: And the cell number change?
Answer: 9.53%

Question: With `CCOC(=O)COc1ccccc1C1Nc2ccccc2C(=O)N1c1cccc(Cl)c1` (stereo not drawn) as the compound, how does the “lipid storage change, negative = inhibition” value read?
Answer: -10% (inactive)

Question: And the cell number change?
Answer: 2.87%

Question: What does the source list for `Cc1ccc(N=Nc2c(O)[nH]c3ccc(F)cc23)cc1`?
Answer: Potency: 9.2 µM (active); cell number change: 2.25%

Question: With `CC(Sc1cnccn1)C(=O)O` (stereo not drawn) as the compound, how does the “lipid storage change, negative = inhibition” value read?
Answer: -23.4% (inactive)

Question: And the cell number change?
Answer: -4.62%

Question: With `COC(=O)CCCCCCCCCC[N+]1(C)CCCCC1` as the compound, how does the “lipid storage change, negative = inhibition” value read?
Answer: 7.23% (inactive)

Question: What about the cell number change of the same compound?
Answer: 12.8%

Question: For `Cc1ccc(/C=N/NC(=O)CSc2nc3ccccc3[nH]2)o1`, which “outcome” value is on record?
Answer: inactive

Question: What about the cell number change of the same compound?
Answer: 23.1%

Question: For `CCCOc1ccc(N2C(=O)CC(N3CCN(c4ccc([N+](=O)[O-])cc4)CC3)C2=O)cc1` (stereo not drawn), which Potency is on record?
Answer: 2.31 µM (active)

Question: And the cell number change?
Answer: 5.5%

Question: With `CCn1cc(C(=O)NCCN(CC(C)C)CC(C)C)c(=O)c2cc(S(=O)(=O)N3CCOCC3)ccc21` as the compound, how does the Potency read?
Answer: 7.31 µM (active)

Question: And the cell number change?
Answer: 0.403%

Question: What does the source list for `N#CC1=C(Nc2ccccc2)SC=C(c2ccc(Cl)c(Cl)c2)N=C1N1CCOCC1`?
Answer: lipid storage change, negative = inhibition: 6.25% (inactive); cell number change: -15.3%

Question: With `CC(CC(=O)O)CC1=NS(=O)(=O)c2ccccc2N1` (stereo not drawn) as the compound, how does the Potency read?
Answer: 13 µM (active)

Question: What about the cell number change of the same compound?
Answer: -6.45%

Question: Which “lipid storage change, negative = inhibition” value does the source give for `COc1cc2c(cc1OC)C(c1cccc(Cl)c1Cl)CC(=O)N2` (stereo not drawn) here?
Answer: -8.05% (inactive)

Question: And the cell number change?
Answer: -12.7%

Question: For `CC(C)NC(=O)C(=O)Nc1cc2c3c(c1)CCC(=O)N3CCC2`, which Potency is on record?
Answer: 11.6 µM (active)

Question: What about the cell number change of the same compound?
Answer: -25.7%

Question: Which “outcome” value does the source give for `CC(C)c1cc(C(=O)O)c2cnn(C(C)C)c2n1` here?
Answer: inactive

Question: And the cell number change?
Answer: -20.5%

Question: For `CCOC(=O)C(NC(=O)CC)(Nc1ccccc1)C(F)(F)F` (stereo not drawn), which “lipid storage change, negative = inhibition” value is on record?
Answer: -8.39% (inactive)

Question: What about the cell number change of the same compound?
Answer: -9.13%

Question: For `O=C(O)c1cc(N=Nc2c(O)ccc3ccccc23)cc(C(=O)O)c1`, which “lipid storage change, negative = inhibition” value is on record?
Answer: -24.9% (inactive)

Question: What about the cell number change of the same compound?
Answer: 0.308%

Question: For `CCOC(=O)C(NC(=O)c1ccc(F)cc1)(Nc1sc2c(c1C(N)=O)CCC2)C(F)(F)F` (stereo not drawn), which “lipid storage change, negative = inhibition” value is on record?
Answer: 7.93% (inactive)

Question: What about the cell number change of the same compound?
Answer: -0.472%

Question: Which “lipid storage change, negative = inhibition” value does the source give for `Cc1ccc(S(=O)(=O)CCN2CCN(c3ccccn3)CC2)cc1` here?
Answer: 11.2% (inactive)

Question: And the cell number change?
Answer: 3.2%

Question: What does the source list for `O=[N+]([O-])c1cc([N+](=O)[O-])c2n[nH]c(-c3ccccc3)c2c1`?
Answer: lipid storage change, negative = inhibition: 12.5% (inactive); cell number change: 17.9%

Question: Which results are given for `O=C(O)c1ccc(N/N=C2/CCCc3ccccc32)cc1`?
Answer: lipid storage change, negative = inhibition: 1.14% (inactive); cell number change: 24.2%

Question: What does the source list for `Cn1nc(-c2ccc(C(=O)NCCO)cc2)c2ccccc2c1=O`?
Answer: lipid storage change, negative = inhibition: 2.9% (inactive); cell number change: -4.78%

Question: For `O/N=C1\CCCc2c1nc(-c1ccccc1F)n2O`, which “lipid storage change, negative = inhibition” value is on record?
Answer: 12.7% (inactive)

Question: For `COc1cccc(NC(=O)COc2ccc3c(c2)CCC3)c1`, which “outcome” value is on record?
Answer: inactive

Question: What does the source list for `CCOc1ccccc1NC(=O)CCNC(=O)c1ccco1`?
Answer: outcome: inactive; cell number change: -5.71%

Question: Which “lipid storage change, negative = inhibition” value does the source give for `CC(NC(=O)c1cc(S(=O)(=O)N2CCCC2)ccc1Cl)c1ccccn1` (stereo not drawn) here?
Answer: 11.6% (inactive)

Question: What about the cell number change of the same compound?
Answer: 12.8%

Question: Which “lipid storage change, negative = inhibition” value does the source give for `Cc1ccc(N2CC(NC(=O)C(=O)c3c[nH]c4ccccc34)CC2=O)cc1C` (stereo not drawn) here?
Answer: 1.15% (inactive)

Question: What about the cell number change of the same compound?
Answer: 20.5%

Question: With `COc1ccc(C(C)=O)cc1COC(=O)c1cc(C)oc1C` as the compound, how does the “lipid storage change, negative = inhibition” value read?
Answer: 16.1% (inactive)

Question: What about the cell number change of the same compound?
Answer: -12.2%

Question: Which results are given for `CCCC(=O)NCCSC`?
Answer: lipid storage change, negative = inhibition: 5.9% (inactive); cell number change: -17.4%

Question: Which “lipid storage change, negative = inhibition” value does the source give for `Cc1ccccc1C(=O)Nc1cccc(-c2ccc3nncn3n2)c1` here?
Answer: -1.94% (inactive)

Question: And the cell number change?
Answer: 10.3%

Question: With `O=C(COC(=O)c1ccccc1Nc1ccccc1)NCc1ccccc1Cl` as the compound, how does the “lipid storage change, negative = inhibition” value read?
Answer: -6.32% (inactive)

Question: And the cell number change?
Answer: -4.27%

Question: For `CCOc1ccc(-c2nnn(CC(=O)NCc3cccs3)n2)cc1`, which “lipid storage change, negative = inhibition” value is on record?
Answer: 7.4% (inactive)

Question: And the cell number change?
Answer: -5.47%

Question: For `O=c1c(Cc2c(F)cccc2Cl)c(O)ccn1Cc1ccc(F)cc1`, which “outcome” value is on record?
Answer: inactive

Question: For `CCOCCCNC(=O)C1CCCN1C(=O)NC1CCCCC1` (stereo not drawn), which Potency is on record?
Answer: 20.6 µM (active)

Question: What about the cell number change of the same compound?
Answer: -3.91%

Question: For `O=C(CCSc1ccccc1)Nc1ccccc1Br`, which “lipid storage change, negative = inhibition” value is on record?
Answer: -12.8% (inactive)

Question: What about the cell number change of the same compound?
Answer: 3.05%

Question: For `CNc1cccc2c1C(=O)c1ccccc1C2=O`, which Potency is on record?
Answer: 11.6 µM (active)

Question: What about the cell number change of the same compound?
Answer: -6.63%

Question: Which results are given for `COc1ccc(C(C(=O)NC2CCCC2)N(C(=O)c2snc(C(N)=O)c2N)c2cc(C)ccc2OC)cc1OC` (stereo not drawn)?
Answer: lipid storage change, negative = inhibition: -18.1% (inactive); cell number change: -1.28%

Question: With `COc1ccc(C(=O)NNC(=O)COc2ccc(Cl)cc2)c(OC)c1` as the compound, how does the “outcome” value read?
Answer: inactive

Question: What about the cell number change of the same compound?
Answer: 4.95%

Question: Which “outcome” value does the source give for `OCC(O)C(O)C(O)C(O)C1NCCS1` (stereo not drawn) here?
Answer: inactive

Question: And the cell number change?
Answer: 16.2%

Question: For `COc1ccc(C(C)NC(=O)C2C(=O)NC3(C)CC2c2ccccc2O3)cc1` (stereo not drawn), which “lipid storage change, negative = inhibition” value is on record?
Answer: 9.39% (inactive)

Question: And the cell number change?
Answer: -6.03%

Question: With `O=C1NC(c2ccc(Cl)cc2)Nc2ccccc21` (stereo not drawn) as the compound, how does the “outcome” value read?
Answer: inactive

Question: And the cell number change?
Answer: -23.5%

Question: Which “lipid storage change, negative = inhibition” value does the source give for `CSc1ccc(CN(C)C(=O)CSCC(=O)Nc2cc(C)on2)cc1` here?
Answer: -15.8% (inactive)

Question: And the cell number change?
Answer: 13.3%

Question: Which “lipid storage change, negative = inhibition” value does the source give for `COc1cc(/C=C2\C(=N)N3N=CSC3=NC2=O)ccc1OS(=O)(=O)c1ccccc1[N+](=O)[O-]` here?
Answer: -23.3% (inactive)

Question: And the cell number change?
Answer: -11.4%

Question: What does the source list for `COc1ccc(C2=NS(=O)(=O)N(C)C(C(=O)Nc3ccc(C(C)=O)cc3)=C2)cc1OC`?
Answer: lipid storage change, negative = inhibition: 0.308% (inactive); cell number change: 3.67%

Question: Which results are given for `COc1ccc(OC)c(S(=O)(=O)NNC(=S)Nc2ccc3c(c2)OCO3)c1`?
Answer: outcome: inactive; cell number change: 5.94%

Question: With `Cc1cc(C)nc(SCC(N)=O)n1` as the compound, how does the “lipid storage change, negative = inhibition” value read?
Answer: 4.3% (inactive)

Question: And the cell number change?
Answer: 14.6%

Question: Which Potency does the source give for `COCCN(C(=O)c1ccccc1F)c1nnc(-c2ccc(OC)cc2)s1` here?
Answer: 18.4 µM (active)

Question: And the cell number change?
Answer: -15.3%

Question: For `Cc1cc(-c2csc(N)n2)c(C)n1CCc1ccccc1`, which “outcome” value is on record?
Answer: inactive

Question: What about the cell number change of the same compound?
Answer: -18.9%

Question: What does the source list for `O=C(NNc1nc2c(F)cccc2s1)c1cc(=O)c2ccccc2o1`?
Answer: lipid storage change, negative = inhibition: -15% (inactive); cell number change: -1.04%

Question: What does the source list for `O=C(CN(Cc1ccccc1)C(=O)CCC(=O)Nc1nccs1)NCc1ccccc1`?
Answer: lipid storage change, negative = inhibition: -11.3% (inactive); cell number change: -17.1%

Question: With `CCc1ccc(NC(=O)CCC(=O)Nc2nnc(C(F)(F)F)s2)cc1` as the compound, how does the “outcome” value read?
Answer: inactive

Question: And the cell number change?
Answer: 24.4%

Question: For `Cc1onc(-c2ccccc2Cl)c1C(=O)N1CCN(C=O)CC1`, which “lipid storage change, negative = inhibition” value is on record?
Answer: -12.5% (inactive)
